# Measured values as given in paper PMC7862700, “An all-to-all approach to the identification of sequence-specific readers for epigenetic DNA modifications on cytosine”.
# Legend:
# Assay in all cases: DAPPL (digital affinity profiling via proximity ligation, sequencing); 10 mM Tris-HCl pH 7.5, 50 mM NaCl, 1 mM DTT, 4% glycerol, room temperature, 30 min; GST-TFs on glutathione beads, 16-mer random dsDNA library, 0.1% formaldehyde crosslink after washing; high values mean tight binding
# Details in all cases: protein: recombinant; tags: N-terminal GST; dsDNA, one strand shown
# ELF4 = ELF4 (Homo sapiens, UniProt Q99607 1-663)
# Summary of the method: (§1)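 Pools were built from human transcription factors expressed in yeast as GST fusions, captured on glutathione beads and DNA-barcoded, along with a tag-only sample. Incubation with 200 nmole of a 16-mer random double-stranded DNA library lasted 30 min at room temperature in Tris/NaCl/DTT/glycerol buffer, and was followed by washing, 0.1% formaldehyde crosslinking, proximity ligation, PCR amplification and Illumina NextSeq500 sequencing. Binding signal is the quotient of each hexamer's read frequency for a factor and its frequency for the tag-only sample.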
# ETV2 = biological target: T1, ETV2 (Homo sapiens, UniProt O00321 1-342)
# T1 sequence: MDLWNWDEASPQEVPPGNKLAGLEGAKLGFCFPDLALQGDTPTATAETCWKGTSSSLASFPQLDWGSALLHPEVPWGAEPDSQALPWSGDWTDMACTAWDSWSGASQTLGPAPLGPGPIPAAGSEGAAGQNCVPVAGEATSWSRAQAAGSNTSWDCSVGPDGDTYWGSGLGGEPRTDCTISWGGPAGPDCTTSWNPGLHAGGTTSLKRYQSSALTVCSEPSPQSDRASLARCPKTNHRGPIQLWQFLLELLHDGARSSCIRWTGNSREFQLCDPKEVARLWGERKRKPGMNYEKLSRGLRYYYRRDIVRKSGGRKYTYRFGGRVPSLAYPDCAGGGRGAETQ
# Summary of the method: as §1
# ELF3 = biological target: T2, ELF3 (Homo sapiens, UniProt P78545 1-371)
# T2 sequence: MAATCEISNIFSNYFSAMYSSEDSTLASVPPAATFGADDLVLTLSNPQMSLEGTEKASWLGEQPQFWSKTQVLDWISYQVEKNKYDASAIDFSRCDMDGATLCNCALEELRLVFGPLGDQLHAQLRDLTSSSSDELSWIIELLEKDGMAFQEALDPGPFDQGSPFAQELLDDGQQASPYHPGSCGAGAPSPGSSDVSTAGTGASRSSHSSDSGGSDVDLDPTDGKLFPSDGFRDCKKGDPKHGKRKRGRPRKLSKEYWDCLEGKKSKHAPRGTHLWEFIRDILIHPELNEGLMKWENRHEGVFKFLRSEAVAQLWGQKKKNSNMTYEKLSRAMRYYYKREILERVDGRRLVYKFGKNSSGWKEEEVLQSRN
# Summary of the method: as §1
# ETV1 = ETV1 (Homo sapiens, UniProt P50549 1-477)
# Summary of the method: as §1
# ERF = biological target: T3, ERF (Homo sapiens, UniProt P50548 1-548)
# T3 sequence: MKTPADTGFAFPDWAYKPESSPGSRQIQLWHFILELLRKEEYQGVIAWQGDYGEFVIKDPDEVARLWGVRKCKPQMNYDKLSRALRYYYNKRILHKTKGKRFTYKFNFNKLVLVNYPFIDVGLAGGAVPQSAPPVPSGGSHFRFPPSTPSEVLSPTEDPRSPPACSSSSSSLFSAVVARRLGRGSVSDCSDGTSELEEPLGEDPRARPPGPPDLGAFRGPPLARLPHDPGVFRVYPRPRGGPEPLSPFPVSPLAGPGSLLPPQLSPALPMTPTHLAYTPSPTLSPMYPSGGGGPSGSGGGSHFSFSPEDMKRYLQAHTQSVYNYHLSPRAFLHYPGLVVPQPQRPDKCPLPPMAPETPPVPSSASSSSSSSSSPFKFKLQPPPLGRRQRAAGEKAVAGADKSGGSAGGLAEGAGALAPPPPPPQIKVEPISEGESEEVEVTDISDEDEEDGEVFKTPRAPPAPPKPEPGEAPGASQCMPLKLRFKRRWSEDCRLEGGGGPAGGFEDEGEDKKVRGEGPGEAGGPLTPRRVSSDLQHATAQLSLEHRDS
# Summary of the method: as §1
# ETV3L = biological target: T4, ETV3L (Homo sapiens, UniProt Q6ZN32 1-361)
# T4 sequence: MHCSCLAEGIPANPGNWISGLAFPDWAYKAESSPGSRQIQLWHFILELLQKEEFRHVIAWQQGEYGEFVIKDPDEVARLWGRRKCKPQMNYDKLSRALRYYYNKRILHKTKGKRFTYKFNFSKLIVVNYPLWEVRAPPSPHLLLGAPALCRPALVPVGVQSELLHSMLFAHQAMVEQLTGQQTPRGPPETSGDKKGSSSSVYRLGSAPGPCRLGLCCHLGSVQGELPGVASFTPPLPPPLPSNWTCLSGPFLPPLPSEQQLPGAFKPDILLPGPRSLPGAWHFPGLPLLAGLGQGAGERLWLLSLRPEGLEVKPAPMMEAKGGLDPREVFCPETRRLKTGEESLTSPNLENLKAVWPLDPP
# Summary of the method: as §1
# ETS2 = biological target: T5, ETS2 (Homo sapiens, UniProt P15036 1-469)
# T5 sequence: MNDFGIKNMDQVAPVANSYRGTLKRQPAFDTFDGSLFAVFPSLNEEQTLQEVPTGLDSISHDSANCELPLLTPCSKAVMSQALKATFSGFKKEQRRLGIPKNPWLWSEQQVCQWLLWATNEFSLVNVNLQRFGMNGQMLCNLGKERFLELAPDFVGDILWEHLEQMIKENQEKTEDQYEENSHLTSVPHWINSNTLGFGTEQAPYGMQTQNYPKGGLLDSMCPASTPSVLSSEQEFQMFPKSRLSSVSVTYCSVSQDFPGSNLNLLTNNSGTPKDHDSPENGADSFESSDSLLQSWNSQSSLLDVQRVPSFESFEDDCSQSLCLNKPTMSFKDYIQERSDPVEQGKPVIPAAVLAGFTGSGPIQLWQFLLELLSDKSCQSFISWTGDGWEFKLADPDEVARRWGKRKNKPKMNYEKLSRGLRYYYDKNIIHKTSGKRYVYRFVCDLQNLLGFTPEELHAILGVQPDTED
# Summary of the method: as §1
# ETV7 = biological target: T6, ETV7 (Homo sapiens, UniProt Q9Y603 1-341)
# T6 sequence: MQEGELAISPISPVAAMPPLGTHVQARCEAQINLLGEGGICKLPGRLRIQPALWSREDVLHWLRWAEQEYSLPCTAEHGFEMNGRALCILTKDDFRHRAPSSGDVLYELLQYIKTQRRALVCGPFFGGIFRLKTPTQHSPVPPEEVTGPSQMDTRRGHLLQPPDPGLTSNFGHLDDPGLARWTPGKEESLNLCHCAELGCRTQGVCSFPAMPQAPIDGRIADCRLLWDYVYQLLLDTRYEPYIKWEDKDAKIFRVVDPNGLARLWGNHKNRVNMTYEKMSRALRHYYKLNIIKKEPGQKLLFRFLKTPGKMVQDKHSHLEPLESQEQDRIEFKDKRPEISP
# Summary of the method: as §1
# ETV3 = biological target: T7, ETV3 (Homo sapiens, UniProt P41162-2 1-143)
# T7 sequence: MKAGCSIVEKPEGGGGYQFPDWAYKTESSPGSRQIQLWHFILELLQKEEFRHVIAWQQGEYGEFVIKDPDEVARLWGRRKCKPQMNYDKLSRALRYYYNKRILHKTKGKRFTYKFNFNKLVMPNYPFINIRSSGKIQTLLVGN
# Summary of the method: as §1
# ETV6 = ETV6 (Homo sapiens, UniProt P41212 1-452)
# Summary of the method: as §1
# ETV1, sequence (P50549 whole entry): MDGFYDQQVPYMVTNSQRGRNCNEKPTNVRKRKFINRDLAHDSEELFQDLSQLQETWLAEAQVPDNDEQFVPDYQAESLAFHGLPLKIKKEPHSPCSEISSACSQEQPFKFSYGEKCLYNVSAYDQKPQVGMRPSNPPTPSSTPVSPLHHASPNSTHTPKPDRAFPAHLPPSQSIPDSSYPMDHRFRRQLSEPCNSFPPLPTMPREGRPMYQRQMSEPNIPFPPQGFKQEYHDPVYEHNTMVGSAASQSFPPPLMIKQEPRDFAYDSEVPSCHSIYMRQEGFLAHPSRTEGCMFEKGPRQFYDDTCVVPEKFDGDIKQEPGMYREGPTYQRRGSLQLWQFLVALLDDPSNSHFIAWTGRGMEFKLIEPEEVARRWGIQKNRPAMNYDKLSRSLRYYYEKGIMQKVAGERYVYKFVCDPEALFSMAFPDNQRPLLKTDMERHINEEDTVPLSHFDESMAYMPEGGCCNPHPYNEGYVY
# ELF4, sequence (Q99607 whole entry, the tested form may be a part): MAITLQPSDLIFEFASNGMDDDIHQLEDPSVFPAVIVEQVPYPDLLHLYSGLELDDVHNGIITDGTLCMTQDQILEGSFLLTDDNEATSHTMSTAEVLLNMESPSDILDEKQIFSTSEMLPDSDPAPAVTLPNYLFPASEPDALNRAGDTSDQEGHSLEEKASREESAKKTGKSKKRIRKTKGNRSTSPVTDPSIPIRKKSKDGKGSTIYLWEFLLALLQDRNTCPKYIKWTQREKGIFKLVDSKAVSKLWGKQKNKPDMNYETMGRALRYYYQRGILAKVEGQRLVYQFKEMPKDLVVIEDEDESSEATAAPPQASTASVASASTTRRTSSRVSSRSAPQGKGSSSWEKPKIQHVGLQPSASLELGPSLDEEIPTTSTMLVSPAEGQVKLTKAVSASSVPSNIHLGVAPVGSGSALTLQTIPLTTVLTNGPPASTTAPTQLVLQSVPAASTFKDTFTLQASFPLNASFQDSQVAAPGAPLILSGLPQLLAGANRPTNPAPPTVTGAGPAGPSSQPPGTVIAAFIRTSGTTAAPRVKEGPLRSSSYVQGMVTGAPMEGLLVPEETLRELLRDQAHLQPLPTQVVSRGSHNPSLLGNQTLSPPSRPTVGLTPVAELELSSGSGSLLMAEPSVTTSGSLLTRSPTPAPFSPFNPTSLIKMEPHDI
# ETV6, sequence (P41212 whole entry): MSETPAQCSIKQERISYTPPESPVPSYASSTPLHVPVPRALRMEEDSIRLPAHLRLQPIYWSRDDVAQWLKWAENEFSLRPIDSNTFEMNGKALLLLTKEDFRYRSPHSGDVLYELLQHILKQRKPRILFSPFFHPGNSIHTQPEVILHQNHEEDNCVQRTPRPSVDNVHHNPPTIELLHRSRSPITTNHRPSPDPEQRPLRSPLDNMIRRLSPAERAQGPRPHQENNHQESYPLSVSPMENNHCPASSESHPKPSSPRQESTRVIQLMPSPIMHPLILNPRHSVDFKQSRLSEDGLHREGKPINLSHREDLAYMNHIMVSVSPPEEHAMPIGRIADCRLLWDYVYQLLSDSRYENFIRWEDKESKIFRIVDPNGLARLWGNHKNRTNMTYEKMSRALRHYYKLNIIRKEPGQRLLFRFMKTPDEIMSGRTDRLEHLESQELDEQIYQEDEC
sequence,measurement,setting,value
GTTGAC,binding signal,ELF4,"1.15 fold enrichment (6-mer frequency, TF over GST control)"
same,binding signal,ETV2,"1.07 fold enrichment (6-mer frequency, TF over GST control)"
same,binding signal,ELF3,"1.09 fold enrichment (6-mer frequency, TF over GST control)"
same,binding signal,ETV1,"1.06 fold enrichment (6-mer frequency, TF over GST control)"
same,binding signal,ERF,"1.43 fold enrichment (6-mer frequency, TF over GST control)"
same,binding signal,ETV3L,"1.19 fold enrichment (6-mer frequency, TF over GST control)"
same,binding signal,ETS2,"1.17 fold enrichment (6-mer frequency, TF over GST control)"
same,binding signal,ETV7,"1.19 fold enrichment (6-mer frequency, TF over GST control)"
same,binding signal,ETV3,"1.04 fold enrichment (6-mer frequency, TF over GST control)"
same,binding signal,ETV6,"1.21 fold enrichment (6-mer frequency, TF over GST control)"
